Unmarked numbers belong to inactive results. Results filed as inconclusive are left out. Entries that show only a call come without a potency. Calls of active or inactive are those of the source. Unless noted, calls come from the whole dose curve; as a rule, active = well fitted curve in the direction sought with a large enough effect in the repeat runs; inconclusive = weak or mixed curves; inactive = no such curve, though single readings can be large; an effect the other way counts as inactive or inconclusive.
Legend:
[1] = qHTS assay for small molecule agonists of the p53 signaling pathway (AID 651631; calls by dose curve; note: nearly all actives have a fitted effect of over 15% in size; note: potency is the fitted concentration of half-maximal effect)
Summary of the method: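 HCT-116 cells carrying a stable p53 response element–beta-lactamase reporter were plated, rested 5 h at 37 °C, then exposed to compound in DMSO for 16 h at 37 °C; reporter activity was read as FRET substrate fluorescence after 2 h at room temperature.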

[2] = qHTS assay for small molecules that induce genotoxicity in human embryonic kidney cells expressing luciferase-tagged ATAD5 (AID 651632); note: nearly all actives have a fitted effect of over 15% in size
Summary of the method: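 Genotoxicity read-out via ATAD5-luciferase: HEK293T cells, 16 hr compound incubation at 37C, Amplite detection.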

[3] = qHTS assay for small molecule disruptors of the mitochondrial membrane potential - cell viability (AID 720634; calls by dose curve;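 note: human HepG2 liver cancer cells; series mostly up to about 83 µM; nearly all actives have a fitted effect of over 20% in size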)
Summary of the method: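 Human hepatoma HepG2 cells were treated for 1 hr with test chemicals, then given m-MPI dye and CellTiter-Glo. Cell viability reflects luminescence proportional to cellular ATP.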

[4] = qHTS assay to test for compound auto fluorescence at 590 nm (red) in HepG2 cells (AID 720674)
Summary of the method: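 We screened compounds on adherent HepG2 cells, incubating them for an hour at 37 C in 5% CO2 before reading emission at 590 nm under 540 nm excitation; values reflect equivalence to Rose Bengal sodium fluorescence.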

[5] = qHTS assay to test for compound auto fluorescence at 535 nm (green) in HepG2 cells (AID 720675)
[6] = qHTS assay to test for compound auto fluorescence at 460 nm (blue) in HEK293 cells (AID 720678)
Summary of the method: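 After cell attachment (4-5 hr, 37C), compounds were pinned onto HEK293 monolayers in 10% dialyzed FBS medium. The blue channel (405/460 nm) was read following overnight culture. Equivalency was calculated against triamterene.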

[7] = qHTS assay to test for compound auto fluorescence at 535 nm (green) in HEK293 cells (AID 720680)
[8] = qHTS assay to test for compound auto fluorescence at 460 nm (blue) in HEK293 cell free culture (AID 720681)
Summary of the method: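 Blue fluorescence (Ex 405/Em 460 nm, triamterene-equivalent) was read immediately after pin transfer of compound or DMSO into medium (DMEM, 10% FBS) without cells.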

[9] = qHTS assay to test for compound auto fluorescence at 535 nm (green) in HEK293 cell free culture (AID 720682)
Summary of the method: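 Read-out: 485/535 nm fluorescence intensity, calibrated against fluorescein. Medium only (DMEM + 10% FBS, no cells); test compound or DMSO vehicle added by pintool before plate reading.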

[10] = qHTS assay to test for compound auto fluorescence at 590 nm (red) in HEK293 cell free culture (AID 720683)
Summary of the method: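 Red-channel autofluorescence of compounds in culture medium (DMEM, 10% FBS), no cells, measured at 540/590 nm. Rose Bengal sodium is the reference fluorophore for equivalence.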

[11] = qHTS assay to test for compound auto fluorescence at 590 nm (red) in HepG2 cell free culture (AID 720684)
Summary of the method: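 Steps: dispense MEM/10% FBS medium, no cells; pin compound or DMSO vehicle; read red channel, Ex/Em 540/590 nm. Output given as Rose Bengal sodium equivalents.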

[12] = qHTS assay to test for compound auto fluorescence at 460 nm (blue) in HepG2 cell free culture (AID 720685)
Summary of the method: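 Compound (23 nL) or DMSO pinned into cell-free MEM with 10% FBS; blue fluorescence read at 405/460 nm excitation/emission, expressed as auto-fluorescence equivalency to triamterene.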

[13] = qHTS assay to test for compound auto fluorescence at 535 nm (green) in HepG2 cell free culture (AID 720686)
[14] = qHTS assay to test for compound auto fluorescence at 460 nm (blue) in HepG2 cells (AID 720687)
Summary of the method: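 Blue-channel autofluorescence (Ex/Em 405/460 nm, triamterene-equivalent) was measured after 1 hr compound exposure at 37 C, 5% CO2. Cells were HepG2, plated overnight at 37 C in MEM plus 10% FBS.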

[15] = qHTS assay for small molecule agonists of the p53 signaling pathway - cell viability (AID 651633; calls by dose curve; note: nearly all actives have a fitted effect of over 30% in size; note: potency is the fitted concentration of half-maximal effect)
Summary of the method: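 Viability counter-read: CellTiter-Glo luminescence (30 min, room temperature) in the same p53RE-bla plates. These plates had been exposed to compounds for 16 h at 37 C.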

[16] = qHTS assay for small molecule disruptors of the mitochondrial membrane potential (AID 720635); note: potency is the fitted concentration of half-maximal effect
Summary of the method: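 Mitochondrial membrane potential tracked with Mito-MPS dye, red aggregates (ex 540/em 590 nm) against green monomers (ex 490/em 535 nm). Compound treatment 1 hr at 37C, dye 30 min in HepG2.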

[17] = biological target: Glucocorticoid receptor (Homo sapiens) (UniProt P04150); test: qHTS assay to identify small molecule antagonists of the glucocorticoid receptor (GR) signaling pathway (AID 720692; active = well fitted inhibition curve with a large enough effect in the signal ratio in the repeat runs, not every such curve was filed as active; the % refers to the signal ratio; note: potency is the fitted concentration of half-maximal effect)
Summary of the method: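 Fluorescence from cleaved LiveBLAzer B/G FRET substrate reports GRE-driven beta-lactamase in HeLa cells; compounds are tested against 5 nM dexamethasone (final) over 18 h at 37 C, substrate incubation 2 h at room temperature.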

[18] = biological target: Glucocorticoid receptor (Homo sapiens) (UniProt P04150); test: qHTS assay to identify small molecule agonists of the glucocorticoid receptor (GR) signaling pathway (AID 720691; active = well fitted activation curve with a large enough effect in the signal ratio in the repeat runs, not every such curve was filed as active; the % refers to the signal ratio)
Summary of the method: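 Beta-lactamase reporter activity, read as fluorescence intensity, was measured in GR-bla HeLa cells exposed to compounds for 18 h at 37 C and then loaded with LiveBLAzer B/G FRET substrate for 2 h at room temperature.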

[19] = qHTS assay for small molecules that induce genotoxicity in human embryonic kidney cells expressing luciferase-tagged ATAD5 - cell viability (AID 651634; calls by dose curve; note: nearly all actives have a fitted effect of over 25% in size)
Summary of the method: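 Live-cell protease activity (CellTiter-Fluor, fluorescence) indicates viability. HEK293T cells with luciferase-tagged ATAD5; 15.5 hr compound treatment at 37C.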

[20] = qHTS assay to test for compound auto fluorescence at 590 nm (red) in HEK293 cells (AID 720679)
Summary of the method: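 Plates of HEK293 cells (10% dialyzed FBS) are treated with 23 nL compound or DMSO vehicle after a 4-5 hr attachment period, incubated overnight at 37C, and read for red fluorescence at 540/590nm.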

Glucocorticoid receptor (Homo sapiens), sequence (P04150 whole entry, looked up): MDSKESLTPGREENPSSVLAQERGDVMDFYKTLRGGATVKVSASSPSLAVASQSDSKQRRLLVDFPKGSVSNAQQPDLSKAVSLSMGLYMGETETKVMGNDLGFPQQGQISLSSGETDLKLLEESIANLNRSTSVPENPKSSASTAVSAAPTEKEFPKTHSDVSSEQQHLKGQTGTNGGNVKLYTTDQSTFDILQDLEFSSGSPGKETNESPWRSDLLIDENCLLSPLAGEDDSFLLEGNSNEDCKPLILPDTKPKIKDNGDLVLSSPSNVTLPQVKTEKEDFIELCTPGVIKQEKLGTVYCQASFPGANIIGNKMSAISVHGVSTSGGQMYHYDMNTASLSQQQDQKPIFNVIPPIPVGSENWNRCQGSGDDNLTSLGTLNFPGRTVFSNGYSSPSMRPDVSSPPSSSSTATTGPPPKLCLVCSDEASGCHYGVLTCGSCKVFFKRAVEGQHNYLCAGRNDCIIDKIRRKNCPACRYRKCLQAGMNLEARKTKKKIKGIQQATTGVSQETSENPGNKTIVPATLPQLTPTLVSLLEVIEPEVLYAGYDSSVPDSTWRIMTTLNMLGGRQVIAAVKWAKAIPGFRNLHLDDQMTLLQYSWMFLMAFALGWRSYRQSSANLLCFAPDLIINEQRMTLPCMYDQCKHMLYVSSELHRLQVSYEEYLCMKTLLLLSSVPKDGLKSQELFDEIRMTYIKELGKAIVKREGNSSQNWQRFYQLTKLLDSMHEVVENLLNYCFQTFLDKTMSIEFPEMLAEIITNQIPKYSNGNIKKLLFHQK

Compound: CC(C)=CCOc1c2occc2cc2ccc(=O)oc12
- Potency [1]: inactive
- Potency [2]: inactive
- Potency [3]: inactive
- outcome [4]: inactive
- outcome [5]: inactive
- outcome [6]: inactive
- outcome [7]: inactive
- outcome [8]: inactive
- outcome [9]: inactive
- outcome [10]: inactive
- outcome [11]: inactive
- outcome [12]: inactive
- outcome [13]: inactive
- outcome [14]: inactive

Compound: CCCCCCCCCC(=O)O[C@H]1CC[C@H]2[C@@H]3CCC4=CC(=O)CC[C@@H]4[C@H]3CC[C@]12C
- Potency [1]: inactive
- Potency [2]: inactive
- Potency [15]: inactive
- Potency [3]: inactive
- Potency [16]: inactive
- outcome [4]: inactive
- outcome [5]: inactive
- outcome [6]: inactive
- outcome [7]: inactive
- outcome [8]: inactive
- outcome [9]: inactive
- outcome [11]: inactive
- outcome [12]: inactive
- outcome [13]: inactive
- outcome [14]: inactive
- Potency [17]: 9.52 µM (active)

Compound: CCOc1ccc(C(C)(C)COCc2cccc(Oc3ccccc3)c2)cc1
- Potency [1]: inactive
- Potency [2]: inactive
- Potency [15]: inactive
- Potency [3]: inactive
- outcome [4]: inactive
- outcome [5]: inactive
- outcome [6]: inactive
- outcome [7]: inactive
- outcome [8]: inactive
- outcome [9]: inactive
- outcome [10]: inactive
- outcome [11]: inactive
- outcome [12]: inactive
- outcome [13]: inactive
- outcome [14]: inactive
- outcome [18]: inactive
- Potency [17]: inactive

Compound: CC(Cl)C(C)Cl (stereo not given)
- Potency [1]: inactive
- Potency [2]: inactive
- Potency [19]: inactive
- Potency [3]: inactive
- outcome [4]: inactive
- outcome [5]: inactive
- outcome [6]: inactive
- outcome [20]: inactive
- outcome [7]: inactive
- outcome [9]: inactive
- outcome [10]: inactive
- outcome [11]: inactive
- outcome [12]: inactive
- outcome [13]: inactive
- outcome [14]: inactive
- outcome [18]: inactive
- Potency [17]: inactive

Compound: CO[C@@H]1[C@H](OC(=O)NC(=O)CCl)CC[C@]2(CO2)[C@H]1[C@@]1(C)O[C@@H]1CC=C(C)C
- Potency [1]: 18.8 µM (active)
- Potency [3]: inactive
- Potency [16]: inactive
- fluorescence, relative to Rose Bengal [4]: -0.229% [at 18.6 µM]
- fluorescence, % of fluorescein control [5]: -0.0271% [at 18.6 µM]
- fluorescence, % of triamterene [6]: 0.0741% [at 18.6 µM]
- fluorescence, % of fluorescent control [20]: 0.143% [at 18.6 µM]
- fluorescence, % of fluorescein [7]: -0.127% [at 18.6 µM]
- fluorescence, % of fluorescent control [8]: -0.0636% [at 18.6 µM]
- activity change [9]: 0.201% [at 18.6 µM]
- fluorescence, % of fluorescent control [10]: -0.369% [at 18.6 µM]
- fluorescence, % of Rose Bengal [11]: -0.153% [at 18.6 µM]
- fluorescence, % of fluorescent control [12]: -0.133% [at 18.6 µM]
- fluorescence, % of fluorescein control [13]: -0.0091% [at 18.6 µM]
- fluorescence, % of fluorescent control [14]: 0.154% [at 18.6 µM]
- outcome [18]: inactive

Compound: COCC(C)N(C(=O)CCl)c1c(C)csc1C (stereo not given)
- Potency [1]: inactive
- Potency [2]: inactive
- Potency [15]: inactive
- Potency [3]: inactive
- Potency [16]: inactive
- outcome [4]: inactive
- outcome [5]: inactive
- outcome [6]: inactive
- outcome [7]: inactive
- outcome [8]: inactive
- outcome [9]: inactive
- outcome [10]: inactive
- outcome [11]: inactive
- outcome [12]: inactive
- outcome [13]: inactive
- outcome [14]: inactive
- outcome [18]: inactive
- Potency [17]: inactive

Compound: CCCCN(N=O)C(=N)N[N+](=O)[O-]
- Potency [1]: 62.4 µM (active)
- Potency [15]: inactive
- Potency [19]: inactive
- Potency [3]: inactive
- Potency [16]: inactive
- outcome [4]: inactive
- outcome [5]: inactive
- outcome [6]: inactive
- outcome [20]: inactive
- outcome [7]: inactive
- outcome [9]: inactive
- outcome [10]: inactive
- outcome [11]: inactive
- outcome [12]: inactive
- outcome [13]: inactive
- outcome [14]: inactive
- outcome [18]: inactive

Compound: S=C=NCc1ccccc1
- Potency [1]: 69.3 µM (active)
- Potency [15]: inactive
- Potency [3]: inactive
- Potency [16]: 55 µM (active)
- outcome [4]: inactive
- outcome [5]: inactive
- outcome [6]: inactive
- outcome [20]: inactive
- outcome [7]: inactive
- outcome [8]: inactive
- outcome [9]: inactive
- outcome [11]: inactive
- outcome [12]: inactive
- outcome [13]: inactive
- outcome [14]: inactive
- outcome [18]: inactive
- Potency [17]: inactive

Compound: O=C(NCc1cccnc1)Nc1ccc([N+](=O)[O-])cc1
- Potency [1]: inactive
- Potency [2]: inactive
- Potency [19]: inactive
- Potency [3]: inactive
- outcome [4]: inactive
- outcome [5]: inactive
- outcome [6]: inactive
- outcome [20]: inactive
- outcome [7]: inactive
- outcome [9]: inactive
- outcome [11]: inactive
- outcome [12]: inactive
- outcome [13]: inactive
- outcome [14]: inactive

Compound: ClCc1ccccc1
- Potency [1]: inactive
- Potency [2]: inactive
- Potency [15]: inactive
- Potency [3]: inactive
- outcome [4]: inactive
- outcome [5]: inactive
- outcome [6]: inactive
- outcome [20]: inactive
- outcome [7]: inactive
- outcome [8]: inactive
- outcome [9]: inactive
- outcome [10]: inactive
- outcome [11]: inactive
- outcome [12]: inactive
- outcome [13]: inactive
- outcome [14]: inactive

Compound: COC(C)(C)CCC[C@H](C)C/C=C/C(C)=C/C(=O)OC(C)C
- Potency [2]: inactive
- Potency [15]: 61.1 µM (active)
- Potency [19]: inactive
- Potency [16]: 30.6 µM (active)
- outcome [4]: inactive
- outcome [5]: inactive
- outcome [6]: inactive
- outcome [20]: inactive
- outcome [7]: inactive
- outcome [8]: inactive
- outcome [9]: inactive
- outcome [10]: inactive
- outcome [11]: inactive
- outcome [12]: inactive
- outcome [13]: inactive
- outcome [14]: inactive

Compound: C=CC[C@]1(O)CC[C@H]2[C@@H]3CCC4=CC(=O)CCC4=C3C=C[C@@]21C
- Potency [2]: inactive
- Potency [15]: inactive
- Potency [19]: inactive
- Potency [3]: inactive
- outcome [4]: inactive
- outcome [5]: inactive
- outcome [7]: inactive
- outcome [8]: inactive
- outcome [9]: inactive
- outcome [11]: inactive
- outcome [12]: inactive
- outcome [14]: inactive
- outcome [18]: inactive
- Potency [17]: 0.301 µM (active)

Compound: CCC(Cl)CCl (stereo not given)
- Potency [2]: inactive
- Potency [15]: inactive
- Potency [19]: inactive
- Potency [3]: inactive
- outcome [4]: inactive
- outcome [5]: inactive
- outcome [6]: inactive
- outcome [20]: inactive
- outcome [7]: inactive
- outcome [8]: inactive
- outcome [9]: inactive
- outcome [10]: inactive
- outcome [11]: inactive
- outcome [12]: inactive
- outcome [13]: inactive
- outcome [14]: inactive

Compound: O=C(Nc1ccccc1)Nc1cnns1
- Potency [2]: inactive
- Potency [15]: inactive
- Potency [19]: inactive
- Potency [3]: inactive
- Potency [16]: 3.06 µM (active)
- outcome [4]: inactive
- outcome [5]: inactive
- outcome [6]: inactive
- outcome [20]: inactive
- outcome [7]: inactive
- outcome [9]: inactive
- outcome [10]: inactive
- outcome [11]: inactive
- outcome [12]: inactive
- outcome [13]: inactive
- outcome [14]: inactive
- Potency [17]: inactive

From PubChem BioAssay (Tox21)
